This is an account of results in PubChem BioAssay (NCATS).

The structures appear in SMILES notation. Inconclusive results are not listed. Calls of active or inactive are those of the source. Unless noted, calls follow the shape of the dose curve; as a rule, active = well fitted curve in the direction sought with a large enough effect; inconclusive = small, poorly fitted or top-dose-only effect, or another doubt; inactive = no such curve, though single readings can be large; an effect the other way counts as inactive or inconclusive.

Assay [1] addresses Lysosomal acid glucosylceramidase (Homo sapiens) (UniProt P04062). Description: Glucocerebrosidase-p2 (AID 348; in the data active = potency below about 10 µM; also: potency is read from the fitted curve at half-maximal effect). Particulars: purified GBA, blue fluorogenic substrate, 40 min. In short, it runs like this:
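Normal human glucocerebrosidase (0.2 nM) with blue fluorogenic substrate (80 uM final) in citrate/phosphate pH 5.9 with 10mM sodium taurocholate, 0.01% tween-20; 40 min RT, NaOH/glycine stop; fluorescence Ex 365/Em 440; AC50 from a titration from 0.6 nM upwards.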

The nature of assay [2]: AP1 Signaling Pathway (AID 357; active = well fitted curve in either direction with a large enough effect, not every such curve was filed as active;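 also: ME-180 reporter cells stimulated with EGF at its EC50 level; % is scaled to controls: 0 for no effect and ±100 for the full control effect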). As to conditions: ME-180 AP-1-bla reporter, EGF-induced, beta-lactamase ratio, 5 h; at 7.69 µM (top of the series) unless noted. In short, it runs like this:
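AP-1-bla ME-180 cells, Opti-MEM + 0.5% dialyzed FBS, plated overnight 37 °C. Cpd titration + EC50 EGF, 5 h 37 °C. CCF4 2.5 h RT; ex 405, em 460/530 ratio → %activity, AC50.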

Assay [3] addresses Cytochrome P450 1A2 (Homo sapiens) (UniProt P05177). Briefly: p450-cyp1a2 (AID 410; calls by dose curve; also: potency is read from the fitted curve at half-maximal effect). As to conditions: recombinant CYP1A2, luciferin-ME demethylation, luminescence; series mostly up to 57 µM. In short, it runs like this: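 O-Demethylation of luciferin 6' methyl ether by human CYP1A2 is monitored as luciferase luminescence. Substrate sits at Km (100uM); enzyme is 20nM. Values are scaled to 57 uM furafylline as maximal inhibition.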

Assay [4] is described as follows: Stat Signaling Pathway (AID 446; active = well fitted curve in either direction with a large enough effect, not every such curve was filed as active;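 also: ME-180 cervical cancer cells given 40 pM IL-6 alongside compound; SIE-controlled beta-lactamase reporter measured as 460/530 nm FRET emission ratio; % is scaled to controls: 0 for no effect and ±100 for the full control effect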). As to conditions: ME-180 SIE beta-lactamase reporter, IL-6 stimulated, 5 h; at 7.69 µM (top of the series) unless noted. In short, it runs like this: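 Compound effects on IL-6-induced STAT reporter activity were measured in ME-180 cells. After overnight culture, cells were co-treated with 40 pM IL-6 for 5 hrs before beta-lactamase substrate loading at room temperature.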

Assay [5] deals with Glucocorticoid receptor (Homo sapiens) (UniProt P04150). Description: GR-GFP Redistribution (AID 450;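 active = compounds whose dose series gives a full or clear partial fitted curve of increased nuclear translocation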; also: potency is read from the fitted curve at half-maximal effect). Particulars: U2OS GR-GFP nuclear translocation, laser cytometry, 2 h.
Chain of Glucocorticoid receptor (Homo sapiens) (P04150 whole entry, looked up, the tested form may be a part): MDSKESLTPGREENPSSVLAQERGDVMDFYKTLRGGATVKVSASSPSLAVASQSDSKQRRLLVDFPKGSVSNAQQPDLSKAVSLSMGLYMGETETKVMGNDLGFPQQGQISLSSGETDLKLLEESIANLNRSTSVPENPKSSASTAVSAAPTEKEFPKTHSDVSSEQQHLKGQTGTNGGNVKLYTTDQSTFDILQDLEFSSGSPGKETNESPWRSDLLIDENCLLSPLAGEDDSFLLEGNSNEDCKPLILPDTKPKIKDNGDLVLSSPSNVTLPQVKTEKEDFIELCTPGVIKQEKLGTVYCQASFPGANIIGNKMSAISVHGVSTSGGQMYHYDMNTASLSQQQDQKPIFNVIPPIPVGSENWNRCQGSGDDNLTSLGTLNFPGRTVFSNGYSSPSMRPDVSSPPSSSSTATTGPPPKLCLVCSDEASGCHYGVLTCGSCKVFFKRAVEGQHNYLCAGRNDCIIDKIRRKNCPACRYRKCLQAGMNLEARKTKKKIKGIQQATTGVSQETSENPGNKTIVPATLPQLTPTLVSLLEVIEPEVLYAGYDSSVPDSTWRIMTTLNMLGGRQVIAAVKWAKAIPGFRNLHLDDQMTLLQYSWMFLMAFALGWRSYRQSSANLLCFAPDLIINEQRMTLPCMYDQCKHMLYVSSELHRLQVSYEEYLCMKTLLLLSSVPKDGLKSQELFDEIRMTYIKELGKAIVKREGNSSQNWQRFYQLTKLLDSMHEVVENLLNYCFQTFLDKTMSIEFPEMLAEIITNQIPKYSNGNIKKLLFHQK
Assay [6] shares this target. Description: GR-EFC Redistribution (AID 451; calls by dose curve; also: potency is read from the fitted curve at half-maximal effect). Particulars: CHO-K1 GR-EFC translocation, beta-gal luminescence, 2 h. In a few lines: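 CHO-K1 cells expressing nuclear EA and GR-ED fragments of b-gal; compounds titrated up to 46 uM final, 2 h at 37 C. GR nuclear translocation read as complemented b-gal luminescence after 1 h RT detection.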
For assay [7], the target named is Mitogen-activated protein kinase 10 (Mus musculus) (UniProt Q61831). Description: JNK3 AlphaScreen Assay (AID 530; active = well fitted curve in either direction with a large enough effect, not every such curve was filed as active;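 also: kinase came from lysate of stimulated human HepG2 cells; signal reports phosphorylation of biotinylated GST-cJun 1-79 at Ser73 with 10 µM ATP; % is scaled to controls: 0 for no effect and ±100 for the full control effect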). Particulars: JNK3 lysate, c-Jun phosphorylation; series mostly up to 57.1 µM. In a few lines:
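Activity was read by AlphaScreen after JNK3-containing HepG2 lysate (cytokine pre-activated) phosphorylated biotinylated GST-cJun with 10 uM ATP at room temperature. Phospho-Ser73 cJun antibody with Protein-A acceptor beads provided detection.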
(In general: In Alpha technology, singlet oxygen from a donor bead excites a nearby acceptor bead.)

Assay [8] addresses 3',5'-cyclic-AMP phosphodiesterase 4B (Homo sapiens) (UniProt Q07343). Briefly: qHTS Assay for Inhibitors of PDE-IV (AID 607; active = well fitted activation curve with a large enough effect in the main read-out, with a control signal flat, not every such curve was filed as active; also: % of control where 0% means no effect). As to conditions: HEK293 ACTOne CNG channel cells, membrane potential fluorescence; series mostly up to 22.9 µM. In short, it runs like this:
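ACTOne HEK293 cells carry a modified cAMP-gated CNG channel and express endogenous PDE4; plated 1000 cells/well, compounds up to 22.9 uM final. Membrane-potential dye fluorescence (ex 535/em 590) was read; parental cells received 10 uM forskolin + 100 uM RO 20-1724.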
A general note: qHTS replaces the single test concentration by a dilution series.

Assay [9] deals with Cytochrome P450 3A4 (Homo sapiens) (UniProt P08684). Description: qHTS Assay for Activators of Cytochrome P450 3A4 (AID 885). Also: nearly all actives have a fitted effect of over 65% in size. As to conditions: recombinant CYP3A4, Luciferin-PPXE luminescence, 60 min; series mostly up to 57.1 µM. In short, it runs like this:
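CYP3A4 activity: Luciferin-PPXE O-dealkylation, 25uM substrate, 200mM KPO4, RT throughout. Read-out is luciferase luminescence; higher values reflect activation.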

A short description of assay [10]: qHTS Assay for Identification of Small Molecule Agonists for Hypoxia Response Element Signaling Pathway (AID 914; active = well fitted activation curve with a large enough effect in the signal ratio, with a control signal flat, not every such curve was filed as active; the % refers to the signal ratio; also: potency is read from the fitted curve at half-maximal effect). As to conditions: ME-180 (cervical carcinoma) HRE-bla reporter, beta-lactamase ratio, CoCl2, 17 h; activation: stronger effect = higher value. In a few lines: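 In Opti-MEM containing 0.5% dialyzed FBS and 10 mM HEPES, ME-180 HRE-bla cells received a compound titration and EC50 CoCl2. They were incubated 17 hours, then CCF4-loaded 2.5 hours at room temperature before ratio reading.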

Assay [11] can be described thus: qHTS Assay for Lipid Storage Modulators (AID 1519; calls by dose curve). Particulars: Drosophila S3 cells, BODIPY lipid droplet/cell ratio, laser cytometry, cells loaded with oleic acid; for activity change, negative = inhibition: at 57.5 µM (top of the series). In short, it runs like this:
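Cells seeded at 5,000 per well were treated with compounds over a concentration series and loaded with oleic acid (400 uM, as added). Lipid droplet fluorescence (488 nm excitation, 500-530 nm channel) was read by laser-scanning cytometry and normalized to 20 uM Triacsin C.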

Assay [12] deals with Dual specificity protein kinase CLK4 (Homo sapiens) (UniProt Q9HAZ1). Description: qHTS Assay for Inhibitors of CDC-like Kinase 4 (Kinase-Glo Assay) (AID 1770). Also: nearly all actives have a fitted effect of over 65% in size. Also: potency is read from the fitted curve at half-maximal effect. Particulars: recombinant Clk4, Kinase-Glo ATP depletion luminescence; series mostly up to 66.7 µM. In a few lines:
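25 nM Clk4 with 100 uM RS repeat peptide and 1 uM ATP (final) in Tris pH7.5, 10 mM MgCl2, 4.5 h at room temperature. Remaining ATP measured by Kinase-Glo luciferase luminescence.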

The target is the same in assay [13]. Description: qHTS Assay for Inhibitors of CDC-like Kinase 4 (ADP-Glo Assay) (AID 1771). Also: nearly all actives have a fitted effect of over 70% in size. Also: potency is read from the fitted curve at half-maximal effect. Particulars: recombinant CLK4, ADP-Glo luminescence; series mostly up to 80 µM. In short, it runs like this: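 Compounds are pin-transferred onto substrate mix (100 uM RS peptide, 1 uM ATP), then 25 nM Clk4 is added. After 1 hr at room temperature, ADP-Glo reagent runs 45 min, detection reagent 30 min, then luminescence is read.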

The target is the same in assay [14]. Description: qHTS Assay for Inhibitors of CDC-like Kinase 4 (ADP-FP Assay) (AID 1795). Also: nearly all actives have a fitted effect of over 60% in size. Also: potency is read from the fitted curve at half-maximal effect. Particulars: Transcreener ADP fluorescence polarization; series mostly up to 50 µM. In short, it runs like this: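 Recombinant Clk4 (6.25 nM) phosphorylated 100 uM RS repeat peptide with 1 uM ATP in 25 mM Tris pH 7.5, 10 mM MgCl2, 0.5 mM EGTA, 2.5 mM DTT, 0.01% Triton X-100 for 1 h. ADP was detected by Transcreener ADP2 competitive fluorescence polarization after 30 min at room temperature.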

The target of assay [15] is Ubiquitin carboxyl-terminal hydrolase 1 (Homo sapiens) (UniProt O94782). Briefly: Inhibitors of USP1/UAF1: Pilot qHTS (AID 504865).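 Also: rhodamine fluorescence freed from ubiquitin-rhodamine substrate followed over time; top concentration of the series differs between compounds; % is scaled to controls: 0 for no effect and ±100 for the full control effect; nearly all actives have a fitted effect of over 35% in size.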 Particulars: purified USP1/UAF1, Ub-rhodamine cleavage fluorescence; series mostly up to 54.9 µM. In short, it runs like this:
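USP1/UAF1 complex at 1 nM preincubated 15 min at room temperature with compound, then Ub-Rho substrate added at 150 nM final. Fluorescence (480/540 nm) read kinetically in 50 mM HEPES pH 7.8, 0.5 mM EDTA, 1 mM TCEP, 0.1 mg/ml BSA, 0.01% Tween-20.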

Assay [16] can be described thus: Primary qHTS for small molecule stabilizers of the endoplasmic reticulum resident proteome: Secreted ER Calcium Modulated Protein (SERCaMP) assay (AID 1508630). Also: % is scaled to controls: 0 for no effect and ±100 for the full control effect. Particulars: SH-SY5Y GLuc-SERCaMP (Gaussia luciferase released on ER calcium loss) secretion, thapsigargin, luminescence; series mostly up to 38.4 µM. In a few lines:
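The SH-SY5Y reporter protocol was run at 3 concentrations up to 38.3 uM (primary) or 11 concentrations (follow-up): 16 h compound, 100 nM thapsigargin for 4 h, then extracellular luciferase luminescence.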

Assay [17] in a line: NFAT Signaling Pathway (AID 444; active = well fitted curve in either direction with a large enough effect, not every such curve was filed as active). As to conditions: Jurkat NFAT-bla M1, carbachol, beta-lactamase ratio, 5 h; at 7.69 µM (top of the series) unless noted. In short, it runs like this:
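Jurkat cells with NFAT-driven β-lactamase reporter and co-expressed M1 receptor, stimulated with carbachol (final 1 uM, ~EC50), compound titration, 5 h at 37 °C. CCF4 loaded 1 h at RT; 460/530 nm ratio gave %activity and AC50.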

Where [18] appears, read: measured here: cell count channel max response.
Where [19] appears, read: measured here: lipid channel max response.

Chain of Dual specificity protein kinase CLK4 (Homo sapiens) (Q9HAZ1 whole entry, looked up): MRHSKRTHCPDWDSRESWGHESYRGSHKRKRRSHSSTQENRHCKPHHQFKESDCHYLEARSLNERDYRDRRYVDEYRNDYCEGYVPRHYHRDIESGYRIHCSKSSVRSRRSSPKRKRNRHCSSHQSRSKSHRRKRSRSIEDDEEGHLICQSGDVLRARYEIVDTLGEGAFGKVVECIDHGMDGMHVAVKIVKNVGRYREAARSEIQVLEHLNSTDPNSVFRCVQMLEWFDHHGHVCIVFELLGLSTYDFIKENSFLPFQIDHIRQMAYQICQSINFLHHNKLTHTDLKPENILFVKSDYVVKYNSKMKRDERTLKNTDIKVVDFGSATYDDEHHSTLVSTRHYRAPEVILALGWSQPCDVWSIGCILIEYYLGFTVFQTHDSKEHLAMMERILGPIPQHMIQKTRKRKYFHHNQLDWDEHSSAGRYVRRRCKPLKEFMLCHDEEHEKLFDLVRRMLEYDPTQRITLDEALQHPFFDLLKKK
Chain of 3',5'-cyclic-AMP phosphodiesterase 4B (Homo sapiens) (Q07343 whole entry, looked up): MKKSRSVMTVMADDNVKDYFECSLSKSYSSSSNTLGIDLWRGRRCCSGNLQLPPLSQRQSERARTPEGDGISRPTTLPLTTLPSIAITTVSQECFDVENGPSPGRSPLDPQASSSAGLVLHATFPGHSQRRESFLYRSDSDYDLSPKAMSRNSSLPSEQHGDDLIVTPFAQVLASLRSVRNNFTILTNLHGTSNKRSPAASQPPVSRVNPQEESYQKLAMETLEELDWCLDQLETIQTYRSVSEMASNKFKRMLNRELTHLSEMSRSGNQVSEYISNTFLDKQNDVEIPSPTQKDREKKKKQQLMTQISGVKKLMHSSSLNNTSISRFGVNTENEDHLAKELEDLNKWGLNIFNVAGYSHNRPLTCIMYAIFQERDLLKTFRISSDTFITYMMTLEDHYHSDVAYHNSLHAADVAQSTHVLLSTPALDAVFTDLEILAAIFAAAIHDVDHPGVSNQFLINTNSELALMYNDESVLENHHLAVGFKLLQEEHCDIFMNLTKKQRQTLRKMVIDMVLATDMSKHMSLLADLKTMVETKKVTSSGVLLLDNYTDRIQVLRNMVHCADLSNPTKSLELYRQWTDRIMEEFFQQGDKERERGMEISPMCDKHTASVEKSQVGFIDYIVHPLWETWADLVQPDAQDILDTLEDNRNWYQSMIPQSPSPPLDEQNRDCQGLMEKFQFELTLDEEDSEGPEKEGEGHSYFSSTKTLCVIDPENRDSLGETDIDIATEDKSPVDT
Chain of Lysosomal acid glucosylceramidase (Homo sapiens) (P04062 whole entry, looked up): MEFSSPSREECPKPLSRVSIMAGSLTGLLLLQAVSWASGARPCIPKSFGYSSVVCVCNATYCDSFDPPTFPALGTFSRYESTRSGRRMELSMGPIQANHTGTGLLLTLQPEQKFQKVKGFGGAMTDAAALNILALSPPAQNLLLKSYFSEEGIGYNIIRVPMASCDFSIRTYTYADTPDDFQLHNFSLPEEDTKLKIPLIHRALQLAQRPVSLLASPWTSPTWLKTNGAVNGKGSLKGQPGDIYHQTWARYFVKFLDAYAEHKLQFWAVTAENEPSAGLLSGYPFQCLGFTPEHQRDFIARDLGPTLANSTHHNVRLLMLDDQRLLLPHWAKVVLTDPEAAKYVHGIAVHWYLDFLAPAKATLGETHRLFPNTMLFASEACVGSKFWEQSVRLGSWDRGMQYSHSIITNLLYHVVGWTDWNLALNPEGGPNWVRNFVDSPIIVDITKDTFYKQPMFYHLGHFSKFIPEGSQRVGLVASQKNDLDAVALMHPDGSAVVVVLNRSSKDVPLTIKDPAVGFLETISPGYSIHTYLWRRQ
Chain of Ubiquitin carboxyl-terminal hydrolase 1 (Homo sapiens) (O94782 whole entry, looked up): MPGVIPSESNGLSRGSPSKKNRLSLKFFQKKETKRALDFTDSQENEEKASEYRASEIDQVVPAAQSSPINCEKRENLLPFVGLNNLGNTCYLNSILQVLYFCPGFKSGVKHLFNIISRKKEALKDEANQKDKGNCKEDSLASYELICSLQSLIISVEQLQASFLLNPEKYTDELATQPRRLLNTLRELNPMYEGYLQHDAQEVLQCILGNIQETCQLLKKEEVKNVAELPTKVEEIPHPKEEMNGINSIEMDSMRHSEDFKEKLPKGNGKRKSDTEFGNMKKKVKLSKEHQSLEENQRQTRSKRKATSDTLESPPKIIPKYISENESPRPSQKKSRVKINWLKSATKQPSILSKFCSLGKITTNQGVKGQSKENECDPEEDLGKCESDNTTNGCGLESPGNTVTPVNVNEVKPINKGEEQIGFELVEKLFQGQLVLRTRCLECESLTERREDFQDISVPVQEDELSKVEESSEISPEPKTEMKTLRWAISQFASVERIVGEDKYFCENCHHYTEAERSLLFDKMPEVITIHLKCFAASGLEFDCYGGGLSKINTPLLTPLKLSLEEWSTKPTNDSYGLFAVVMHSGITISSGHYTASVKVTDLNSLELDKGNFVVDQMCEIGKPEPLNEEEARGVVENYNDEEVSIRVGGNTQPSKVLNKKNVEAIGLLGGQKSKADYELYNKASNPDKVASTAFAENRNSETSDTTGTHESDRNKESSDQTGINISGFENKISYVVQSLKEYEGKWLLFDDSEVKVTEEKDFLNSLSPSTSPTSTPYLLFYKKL
Chain of Cytochrome P450 1A2 (Homo sapiens) (P05177 whole entry, looked up): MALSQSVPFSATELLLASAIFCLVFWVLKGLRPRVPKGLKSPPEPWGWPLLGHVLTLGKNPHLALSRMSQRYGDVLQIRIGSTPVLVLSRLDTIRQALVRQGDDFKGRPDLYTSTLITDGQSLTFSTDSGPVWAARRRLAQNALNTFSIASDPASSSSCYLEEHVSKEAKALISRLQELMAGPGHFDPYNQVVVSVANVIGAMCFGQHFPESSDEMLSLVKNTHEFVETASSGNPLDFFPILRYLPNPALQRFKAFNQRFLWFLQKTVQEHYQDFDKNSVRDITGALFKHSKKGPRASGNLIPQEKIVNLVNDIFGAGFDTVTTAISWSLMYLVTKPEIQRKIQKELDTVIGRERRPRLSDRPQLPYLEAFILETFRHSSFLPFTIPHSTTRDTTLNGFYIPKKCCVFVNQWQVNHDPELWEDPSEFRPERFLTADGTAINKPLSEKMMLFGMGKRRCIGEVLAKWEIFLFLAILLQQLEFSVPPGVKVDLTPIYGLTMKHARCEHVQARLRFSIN
Chain of Cytochrome P450 3A4 (Homo sapiens) (P08684 whole entry, looked up): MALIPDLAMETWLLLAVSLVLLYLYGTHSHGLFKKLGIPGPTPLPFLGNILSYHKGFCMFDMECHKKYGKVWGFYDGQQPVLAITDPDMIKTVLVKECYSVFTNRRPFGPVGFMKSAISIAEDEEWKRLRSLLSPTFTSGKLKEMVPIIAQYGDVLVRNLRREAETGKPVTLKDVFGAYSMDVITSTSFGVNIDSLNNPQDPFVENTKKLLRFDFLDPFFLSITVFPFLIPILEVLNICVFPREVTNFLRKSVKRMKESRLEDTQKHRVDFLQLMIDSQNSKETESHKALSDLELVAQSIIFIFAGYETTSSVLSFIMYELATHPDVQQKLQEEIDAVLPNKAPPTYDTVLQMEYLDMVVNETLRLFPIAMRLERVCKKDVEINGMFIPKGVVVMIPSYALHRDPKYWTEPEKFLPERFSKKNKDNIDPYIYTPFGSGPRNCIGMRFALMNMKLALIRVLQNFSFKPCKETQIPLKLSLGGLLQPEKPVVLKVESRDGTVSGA

For the compound `CC(=O)NCCNc1ncnc2ccc(-c3c(C)noc3C)cc12`, the Potency was > 11.4 µM (inactive) in assay [1]; 15.8 µM (active) in [3]; > 46 µM (inactive) in assay [5]; > 46 µM (inactive) in assay [6]; 3.16 µM (active) in assay [10]; 7.08 µM (active) in [12]. In addition, the Potency is 6.31 µM (active) in assay [13] and 7.08 µM (active) in assay [14]. The values for the activity change, negative = inhibition in assay [2] and in assay [11] were 12.8% (inactive) and 3.36% (inactive), respectively. Besides, the activity, negative = inhibition in [4] was -17.9% (inactive). Moreover, the result in assay [7] was inactive. In addition, the Potency entry in assay [8], in [9], in assay [15] and in assay [16] was “inactive” in each case. Further, the figures for the max response in [11] (setting [18]) and in assay [11] (setting [19]) were 28.8% and 29.5%, respectively.
Take `c1ccc(CNc2cc(-c3cccnc3)ncn2)cc1`: the Potency was > 11.4 µM (inactive) in assay [1]; > 46 µM (inactive) in assay [5]; > 46 µM (inactive) in assay [6]; 10 µM (active) in [12]; 4.47 µM (active) in assay [13]; 5.01 µM (active) in [14]. Besides, the activity change, negative = inhibition in assay [2] was 1.27% (inactive); in [17], 15.4% (inactive); in assay [11], 7.56% (inactive). The activity, negative = inhibition in assay [4] was 14.9% (inactive). For the same compound, in assay [7], the result was inactive. Besides, the max response was found to be 11.5% in assay [11] (setting [18]) and 21.7% in assay [11] (setting [19]). The Potency result in [15] and in assay [16] was “inactive” in each case.
With `COc1ccc(-c2nc3cnc(N4CCOCC4)nc3n(C)c2=O)cc1`, the Potency in assay [1] is > 11.4 µM (inactive); in assay [5], > 9.22 µM (inactive); in assay [6], > 46 µM (inactive). The values for the activity change, negative = inhibition in [2], in assay [17] and in [11] were -14.2% (inactive), -0.157% (inactive) and 1.23% (inactive), respectively. For the same compound, the activity, negative = inhibition in assay [4] was -2.93% (inactive). In addition, the compound was classed as inactive in assay [7]. Besides, the Potency entry in assay [8], in assay [12], in assay [13], in assay [14], in assay [15] and in assay [16] was “inactive” each time. In addition, the max response turned out to be 7.61% in assay [11] (setting [18]) and 5.75% in [11] (setting [19]).
With `Cn1c(=O)c(-c2cccs2)nc2cnc(OCc3ccccc3)nc21`, the Potency in assay [1] was > 11.4 µM (inactive); in assay [3] it was 7.94 µM (active); in [5], > 9.22 µM (inactive); in assay [6] it was > 46 µM (inactive). In addition, the values for the activity change, negative = inhibition in [2], in assay [17] and in assay [11] were 16% (inactive), 22.3% (inactive) and 6.88% (inactive), respectively. For the same compound, the call in [7] was inactive. The Potency entry in assay [8], in assay [12], in [13], in assay [14] and in assay [16] was “inactive” each time. Further, the max response in assay [11] (setting [18]) worked out at 20.6%; in assay [11] (setting [19]), 29.6%.
On to `O=c1c(CCc2ccccc2)nc2cnc(N3CCOCC3)nc2n1Cc1cccs1`, for which the Potency in [1] was > 11.4 µM (inactive); in assay [5], > 9.22 µM (inactive); in assay [6], > 46 µM (inactive). Moreover, the values for the activity change, negative = inhibition in assay [2], in assay [17] and in [11] were -2.34% (inactive), -3.56% (inactive) and 8.99% (inactive), respectively. Also, the activity, negative = inhibition in [4] is 2.46% (inactive). Moreover, the compound was called inactive in assay [7]. In addition, the max response worked out at 7.22% in assay [11] (setting [18]) and 18.4% in assay [11] (setting [19]). Besides, the Potency entry in assay [12], in [13], in assay [14], in [15] and in assay [16] was “inactive” throughout.
Consider `Cc1nc2cnc(N3CCOCC3)nc2n(Cc2ccc(F)cc2)c1=O`, for which the Potency in assay [1] was > 11.4 µM (inactive); in [5] it was > 9.22 µM (inactive); in assay [6], > 46 µM (inactive). The activity change, negative = inhibition was -3.91% (inactive) in assay [2], -17.2% (inactive) in assay [17] and 2.61% (inactive) in assay [11]. Further, the activity, negative = inhibition in [4] was 4.04% (inactive). For the same compound, the compound was classed as inactive in assay [7]. The results for the max response in assay [11] (setting [18]) and in assay [11] (setting [19]) were 13.7% and 15.9%, respectively. For the same compound, the Potency entry in assay [12], in [13], in [14], in [15] and in assay [16] was “inactive” each time.
